Structures are written as SMILES. Records with an inconclusive call do not appear. The source made the active and inactive calls. Unless noted, the call rests on the fitted dose curve; in most records, active means well fitted curve in the direction sought with a large enough effect; inconclusive means small, poorly fitted or top-dose-only effect, or another doubt; inactive means no such curve, though single readings can be large; an effect the other way counts as inactive or inconclusive.

Assay [1] is described as follows: Quantitative high throughput screen for delayed death inhibitors of the malarial parasite plastid, 48 hour incubation (AID 488752). Further: on the % scale 0 is the no-effect control and ±100 the full control effect; nearly all actives have a fitted effect of over 65% in size. In a few lines:
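Erythrocytes infected with P. falciparum carrying an integrated firefly luciferase reporter (2% hematocrit, 0.1% parasitemia final) were exposed to compounds in RPMI 1640/0.5% Albumax for 48 h at 37 C, 5% CO2. Growth inhibition was scored as reduced luminescence.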

In assay [2] the target is Thioredoxin reductase 1, cytoplasmic (Rattus norvegicus) (UniProt O89049). The experiment in a line: qHTS Assay for Substrates of Mammalian Selenoprotein Thioredoxin Reductase 1 (TrxR1) (AID 488772).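 Further: NADPH fluorescence in the first read after selenite addition and not the 8 min delta; series mostly up to about 57 µM; 0% is about no effect; a drop in NADPH fluorescence below the no-compound background marks a TrxR1 substrate.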 In a few lines:
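Quantitative HTS in Tris-HCl buffer at pH 7.5 with EDTA and Tween-20, using rat TrxR1, 400 uM NADPH and 400 uM selenite (final). A fall in initial NADPH fluorescence relative to background marked substrate behaviour.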

Assay [3] shares this target. The experiment in a line: qHTS Assay for Inhibitors of Mammalian Selenoprotein Thioredoxin Reductase 1 (TrxR1) (AID 488773).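 Further: drop in NADPH fluorescence over an 8 min run after selenite addition; series mostly up to about 57 µM; on the % scale 0 is the no-effect control and ±100 the full control effect; nearly all actives have a fitted effect of over 40% in size.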 In a few lines: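 Steps: enzyme (90 nM) plus NADPH (400 uM final), 5 min at ~22 deg C; compound added, 15 min; selenite (400 uM final) added; fluorescence followed for 8 min. Concentration-response curves derived from the normalized delta values.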

The target of assay [4] is M-phase phosphoprotein 8 (Homo sapiens) (UniProt Q99549). In words: qHTS Validation Assay for Inhibitors for MPP8 Chromodomain Interactions with Methylated Histone Tails (AID 488949). Further: top concentration of the series differs between compounds; on the % scale 0 is the no-effect control and ±100 the full control effect; nearly all actives have a fitted effect of over 55% in size. In a few lines: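 MPP8 (50 nM) was pre-bound to 50 nM biotinylated H3(1-18)K9me3 peptide in PBS pH 7.4 with 0.01% Tween-20. Compounds were then added for 30 min at room temperature, and complex disruption was read by AlphaScreen with streptavidin donor and nickel-chelate acceptor beads.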
Chain of M-phase phosphoprotein 8 (Homo sapiens) (Q99549 whole entry, looked up): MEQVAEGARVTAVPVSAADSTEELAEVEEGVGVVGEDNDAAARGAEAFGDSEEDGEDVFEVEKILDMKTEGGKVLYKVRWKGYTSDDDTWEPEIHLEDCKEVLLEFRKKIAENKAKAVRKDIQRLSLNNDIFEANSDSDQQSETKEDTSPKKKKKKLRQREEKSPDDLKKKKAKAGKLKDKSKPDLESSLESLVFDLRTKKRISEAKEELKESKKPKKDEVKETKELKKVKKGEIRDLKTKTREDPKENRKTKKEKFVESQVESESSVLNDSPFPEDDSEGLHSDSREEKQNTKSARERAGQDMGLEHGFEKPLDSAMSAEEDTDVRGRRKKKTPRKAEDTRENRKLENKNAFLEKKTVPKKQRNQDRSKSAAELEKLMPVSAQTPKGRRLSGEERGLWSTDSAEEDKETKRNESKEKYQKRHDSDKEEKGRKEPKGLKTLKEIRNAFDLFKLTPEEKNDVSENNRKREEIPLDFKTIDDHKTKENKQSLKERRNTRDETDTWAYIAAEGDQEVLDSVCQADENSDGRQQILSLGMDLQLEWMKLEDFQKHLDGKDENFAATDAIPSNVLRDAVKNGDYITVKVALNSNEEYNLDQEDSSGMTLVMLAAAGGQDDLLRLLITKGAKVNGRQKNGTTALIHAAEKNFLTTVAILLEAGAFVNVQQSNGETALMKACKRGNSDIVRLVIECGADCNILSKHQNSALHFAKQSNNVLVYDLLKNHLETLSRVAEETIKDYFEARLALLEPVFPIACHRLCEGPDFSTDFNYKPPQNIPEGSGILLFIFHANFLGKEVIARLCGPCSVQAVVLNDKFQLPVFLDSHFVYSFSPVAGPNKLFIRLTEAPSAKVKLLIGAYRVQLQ
On the technique in general: In qHTS, concentration-response curves come from the screen itself.

The target of assay [5] is Chromobox protein homolog 1 (Homo sapiens) (UniProt P83916). The experiment in a line: qHTS Validation Assay for Inhibitors of HP1-beta Chromodomain Interactions with Methylated Histone Tails (AID 488953).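 Further: loss of AlphaScreen luminescence from HP1-beta binding biotinylated H3K9me3 peptide; series mostly up to about 110 µM; on the % scale 0 is the no-effect control and ±100 the full control effect; nearly all actives have a fitted effect of over 50% in size.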 In a few lines:
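HP1-beta (50 nM) was preincubated 30 min at room temperature with biotinylated H3(1-18)K9me3 peptide (50 nM) in PBS pH 7.4, 0.01% Tween-20, then with compounds 30 min. AlphaScreen signal was read after streptavidin donor/nickel chelate acceptor beads (10 ug/mL final).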

Assay [6] has as its target Methanococcus maripaludis chaperonin (MmCpn) (UniProt Q6LX38). The experiment in a line: High-Throughput Screening for Modulators of Cytosolic Chaperonin Activity: MmCpn Primary Screen (AID 488978).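 Further: 50 nM MmCpn enzyme hydrolysing 30 µM ATP at 37 °C; 0% is about no effect.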 In a few lines:
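MmCpn at 50 nM final was preincubated 5 min at RT with compound. ATP was then added at 30 uM final for 10 min at 37 C. ADP formed was detected by Transcreener HTRF (665/590 nm).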

Assay [7] addresses Transient receptor potential cation channel subfamily V member 1 (Homo sapiens) (UniProt Q8NER1). In words: HTS Assay for Compounds that Act as Enhancers of the Vanilloid Receptor 1 (AID 488979). Further: 0% is about no effect. In a few lines: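 TRPV1-expressing cells loaded with Fluo-8 calcium dye; compounds added and calcium influx read kinetically for 3 min (agonist phase), then capsaicin at EC20 added and read 2 min more for enhancement. Fluorescence ex 480/em 520 nm.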

Assay [8] has as its target Thyrotropin receptor (Homo sapiens) (UniProt P16473). The experiment in a line: qHTS Assay for Antagonists of the Thyroid Stimulating Hormone Receptor (AID 488980). Further: series mostly up to about 58 µM; 0% is about no effect. In short, it runs like this: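 TSHR-transfected HEK293 cells (2000/well) in HEPES-buffered HBSS with 70 uM RO 20-1724 were stimulated with 4 nM TSH (EC80, final) in the presence of compound. cAMP was measured by HTRF competition after lysis and 30 min at RT.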

Assay [9] addresses D(1A) dopamine receptor (Homo sapiens) (UniProt P21728). In words: HTS Assay for Allosteric Agonists of the Human D1 Dopamine Receptor: Primary Screen for Potentiators (AID 488982). Further: 0% is about no effect. In a few lines:
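Tetracycline-induced HEK293 T-REx cells force-coupled to calcium signalling were incubated overnight at 30 C and dye-loaded at room temperature. Calcium flux over 180 s after compound addition flagged agonists; a further 180 s read after EC20 dopamine flagged potentiators.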

The target is the same in assay [10]. The experiment in a line: HTS Assay for Allosteric Agonists of the Human D1 Dopamine Receptor: Primary Screen for Antagonists (AID 488983).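 Further: calcium flux response to an EC80 dopamine challenge measured with no-wash dye; on the % scale 0 is the no-effect control and ±100 the full control effect; nearly all actives have a fitted effect of over 65% in size.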 In short, it runs like this: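 Tetracycline-induced HEK293 T-REx cells expressing force-coupled D1 were plated overnight at 30 C, dye-loaded for calcium, and read kinetically. Compounds were pinned in, then an EC80 dopamine challenge followed after 180 s to reveal antagonism.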

Assay [11] in a line: Validation screen for small molecules that induce genotoxicity in human embryonic kidney (HEK293T) cells expressing luciferase-tagged ELG1 (AID 493106). Further: 0% is about no effect. In short, it runs like this:
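HEK293T cells expressing luciferase-tagged ELG1 were exposed to compound or DMSO vehicle for 16 hr at 37 °C, 5% CO2. Genotoxic stress raises ELG1 levels, so increased luciferase signal after ONE-Glo addition and 30 min at room temperature marks hits.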

Assay [12] concerns the target ATPase family AAA domain-containing protein 5 (Homo sapiens) (UniProt Q96QE3). In words: Validation screen for small molecules that inhibit ELG1-dependent DNA repair in human embryonic kidney (HEK293T) cells expressing luciferase-tagged ELG1 (AID 493107).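 Further: cells co-treated with the DNA-damaging agent 5-fluorouridine alongside compound; series mostly up to about 46 µM; on the % scale 0 is the no-effect control and ±100 the full control effect; inhibitors lower the ELG1-luciferase luminescence signal; nearly all actives have a fitted effect of over 70% in size.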 In short, it runs like this:
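HEK293T cells expressing luciferase-tagged ELG1 were co-treated with 5-fluorouridine and compound or DMSO for 16 hr at 37 °C, 5% CO2. Luciferase activity was then read with ONE-Glo after 30 min at room temperature; suppressed signal indicates blocked ELG1 function.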

Assay [13] concerns the target Thyrotropin-releasing hormone receptor (Homo sapiens) (UniProt P34981). In words: qHTS for Small Molecule Agonists and Allosteric Enhancers of Human TRH Receptor: Validation Screen for Agonists (AID 493127;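 active means calcium activation more than 3 SD above the typical response in the agonist read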;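 further: intracellular calcium rise by fluo-8 fluorescence before TRH EC20 addition; 0% is about no effect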). The following applies: TRH receptor agonist cell assay; at 2 µM; stronger effect = higher value. In a few lines:
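TRHR-expressing cells were plated overnight in serum-containing medium, then loaded with fluo-8 calcium dye at room temperature for 30 min–1.5 h. After a 10 s baseline, compound was pin-transferred and calcium fluorescence (ex 480/em 530) read kinetically for agonist response.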

Assay [14] is described as follows: Nrf2 qHTS screen for inhibitors: Validation (AID 493153; active means well fitted inhibition curve with a large enough effect in the main read-out, with a control signal flat, not every such curve was filed as active). The following applies: viability change: measured here: cytotoxicity max response. In a few lines:
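A549 cells carrying an ARE-driven firefly luciferase reporter, in 5% FBS OPTI-MEM, were treated with compounds in concentration-response for 18-24 h at 37°C. Viability was read by CellTiter-Fluor fluorescence, then Nrf2 activity by luciferase luminescence.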

Assay [15] is described as follows: qHTS for Inhibitors of Cell Surface uPA Generation: Validation Assay (AID 493164).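 Further: RAW 264.7 macrophage cells exposed to compound for 18 h; 0% is about no effect.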 In short, it runs like this:
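RAW 264.7, 4000 cells/well, o/n plating; cpd 7-pt 1:5 dilution 2.45 nM–38.3 uM final; 18 h, 37 C/5% CO2; ATP-Lite, 5 s luminescence exposure.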

For assay [16], the target named is Galactokinase (Homo sapiens) (UniProt P51570). The experiment in a line: qHTS Validation Assay for Inhibitors of Human Galactokinase (GALK) (AID 493189). Further: 0% is about no effect. In a few lines: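 GALK (5 nM) with 35 uM ATP and 100 uM galactose in HEPES pH 8.0 with MgCl2, NaCl, DTT and BSA. Reaction ran 1 h at room temperature. Residual ATP read by Kinase-Glo Plus luminescence.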
Chain of Galactokinase (Homo sapiens) (P51570 whole entry, looked up): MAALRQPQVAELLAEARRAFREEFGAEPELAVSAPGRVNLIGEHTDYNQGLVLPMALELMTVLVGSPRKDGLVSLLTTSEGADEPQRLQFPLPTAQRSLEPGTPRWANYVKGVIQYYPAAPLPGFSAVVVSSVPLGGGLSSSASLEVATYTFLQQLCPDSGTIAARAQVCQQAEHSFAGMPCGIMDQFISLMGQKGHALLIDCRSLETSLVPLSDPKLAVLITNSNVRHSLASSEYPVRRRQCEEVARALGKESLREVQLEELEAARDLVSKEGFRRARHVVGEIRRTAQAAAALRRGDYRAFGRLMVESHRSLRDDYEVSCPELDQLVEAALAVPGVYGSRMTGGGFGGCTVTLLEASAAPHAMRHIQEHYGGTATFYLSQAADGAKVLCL
Assay [17] in a line: Validation screen for small molecules that induce DNA re-replication in SW480 colon adenocarcinoma cells (AID 504364). Further: 0% is about no effect. In short, it runs like this: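 SW480 cells seeded at 250 per well were exposed to compound or DMSO for 48 hr at 37 C, 5% CO2, then stained with Hoechst for 40 min. DNA content per nucleus was imaged (405 nm ex, 500-530 nm em).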
Assay [18] addresses Peptidyl-prolyl cis-trans isomerase NIMA-interacting 1 (Homo sapiens) (UniProt Q13526). The experiment in a line: qHTS Validation Assay to Find Inhibitors of Pin1 (AID 504536; active means well fitted inhibition curve with a large enough effect in the polarisation, with a control signal flat, not every such curve was filed as active; the % refers to the polarisation;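 further: 0% = full Pin1 enzyme wells and -100% = no-enzyme wells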). In short, it runs like this: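 Fluorescence polarization competition: compounds (titration) displace HiFluor-488-labeled Pin1-1b peptide from Pin1 (0.3 uM final) in pH 7.5 HEPES buffer with DTT, 10 min at room temperature; %Activity normalized to no-enzyme wells, curves fitted.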

For assay [19], the target named is Flap endonuclease 1 (Homo sapiens) (UniProt P39748). The experiment in a line: qHTS Validation Assay for the Inhibitors of Human Flap endonuclease 1 (FEN1) (AID 488816). Further: on the % scale 0 is the no-effect control and ±100 the full control effect. In a few lines:
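FEN1, dispensed as a 10 nM reagent, was preincubated with pin-transferred compounds for 15 min at room temperature before substrate was added (50 nM final). Plates were read at 0 and 15 min, and a four-parameter Hill equation was fitted to the concentration-response data.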

Assay [20] has as its target ATP-dependent 6-phosphofructokinase (Trypanosoma brucei brucei) (UniProt O15648). In words: qHTS Assay to Find Inhibitors of T. brucei phosphofructokinase: hit validation (AID 492961).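 Further: luminescence reports ADP formed as PFK phosphorylates fructose-6-phosphate with ATP; series mostly up to about 51 µM; on the % scale 0 is the no-effect control and ±100 the full control effect.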 In a few lines: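 Reaction: 0.1 M triethanolamine pH 8.0, 5 mM MgCl2, F6P 0.5 mM, ATP 0.1 mM, PFK 1.25 nM, 45 min RT. Read-out: ADP-Glo luminescence. Analysis: concentration-response fits, classed by r2 and efficacy.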

Chain of Thioredoxin reductase 1, cytoplasmic (Rattus norvegicus) (O89049 whole entry, looked up): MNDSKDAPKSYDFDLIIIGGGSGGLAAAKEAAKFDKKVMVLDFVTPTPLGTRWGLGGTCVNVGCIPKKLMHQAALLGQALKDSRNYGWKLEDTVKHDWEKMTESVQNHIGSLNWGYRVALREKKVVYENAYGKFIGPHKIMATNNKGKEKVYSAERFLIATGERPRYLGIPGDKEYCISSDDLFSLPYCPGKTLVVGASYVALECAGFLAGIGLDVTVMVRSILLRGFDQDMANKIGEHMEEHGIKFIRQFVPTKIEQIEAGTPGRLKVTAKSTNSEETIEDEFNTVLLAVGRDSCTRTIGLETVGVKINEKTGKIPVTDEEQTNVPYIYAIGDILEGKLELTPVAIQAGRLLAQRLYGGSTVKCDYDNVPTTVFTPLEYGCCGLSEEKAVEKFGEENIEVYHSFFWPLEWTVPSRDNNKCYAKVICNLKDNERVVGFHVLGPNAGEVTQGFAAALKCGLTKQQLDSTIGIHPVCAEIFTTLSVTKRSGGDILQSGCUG
Chain of D(1A) dopamine receptor (Homo sapiens) (P21728 whole entry, looked up): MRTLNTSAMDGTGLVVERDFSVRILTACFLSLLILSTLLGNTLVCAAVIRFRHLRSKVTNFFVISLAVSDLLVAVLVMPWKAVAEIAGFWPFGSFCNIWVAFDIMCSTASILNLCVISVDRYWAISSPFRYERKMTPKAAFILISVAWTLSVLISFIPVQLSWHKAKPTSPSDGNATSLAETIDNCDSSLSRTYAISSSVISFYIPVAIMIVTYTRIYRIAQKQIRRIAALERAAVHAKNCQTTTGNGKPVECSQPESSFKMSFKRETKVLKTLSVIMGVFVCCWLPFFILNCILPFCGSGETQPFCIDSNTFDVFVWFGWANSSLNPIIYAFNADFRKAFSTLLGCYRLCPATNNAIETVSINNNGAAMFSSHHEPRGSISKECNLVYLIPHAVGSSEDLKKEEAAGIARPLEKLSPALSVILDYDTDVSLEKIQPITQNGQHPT
Chain of Thyrotropin-releasing hormone receptor (Homo sapiens) (P34981 whole entry, looked up): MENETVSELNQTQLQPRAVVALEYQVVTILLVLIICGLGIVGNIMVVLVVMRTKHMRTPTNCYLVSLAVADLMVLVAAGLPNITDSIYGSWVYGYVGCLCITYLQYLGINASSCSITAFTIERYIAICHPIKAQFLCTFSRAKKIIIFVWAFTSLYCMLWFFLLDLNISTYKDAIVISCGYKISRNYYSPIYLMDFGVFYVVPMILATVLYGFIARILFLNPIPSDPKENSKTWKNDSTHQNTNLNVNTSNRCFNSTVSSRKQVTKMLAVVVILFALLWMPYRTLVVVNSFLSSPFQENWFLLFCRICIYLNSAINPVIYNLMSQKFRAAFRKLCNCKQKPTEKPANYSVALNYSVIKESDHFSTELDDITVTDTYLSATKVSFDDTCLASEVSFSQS
Chain of Methanococcus maripaludis chaperonin (MmCpn) (Q6LX38 1-543): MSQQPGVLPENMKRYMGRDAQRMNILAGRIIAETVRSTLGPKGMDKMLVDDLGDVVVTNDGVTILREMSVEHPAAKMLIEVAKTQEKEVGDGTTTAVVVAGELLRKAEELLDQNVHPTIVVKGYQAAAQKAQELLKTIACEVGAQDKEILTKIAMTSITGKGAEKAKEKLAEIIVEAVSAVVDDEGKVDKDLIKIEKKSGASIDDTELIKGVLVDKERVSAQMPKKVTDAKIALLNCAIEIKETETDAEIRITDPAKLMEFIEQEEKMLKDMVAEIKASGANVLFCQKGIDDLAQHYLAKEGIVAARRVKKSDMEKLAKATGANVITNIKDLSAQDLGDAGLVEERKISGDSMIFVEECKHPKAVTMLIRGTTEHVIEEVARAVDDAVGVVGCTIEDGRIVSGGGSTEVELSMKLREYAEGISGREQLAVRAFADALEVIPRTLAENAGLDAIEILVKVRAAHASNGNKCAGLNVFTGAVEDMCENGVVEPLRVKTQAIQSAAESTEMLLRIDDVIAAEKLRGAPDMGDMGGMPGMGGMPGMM
Chain of Transient receptor potential cation channel subfamily V member 1 (Homo sapiens) (Q8NER1 whole entry, looked up): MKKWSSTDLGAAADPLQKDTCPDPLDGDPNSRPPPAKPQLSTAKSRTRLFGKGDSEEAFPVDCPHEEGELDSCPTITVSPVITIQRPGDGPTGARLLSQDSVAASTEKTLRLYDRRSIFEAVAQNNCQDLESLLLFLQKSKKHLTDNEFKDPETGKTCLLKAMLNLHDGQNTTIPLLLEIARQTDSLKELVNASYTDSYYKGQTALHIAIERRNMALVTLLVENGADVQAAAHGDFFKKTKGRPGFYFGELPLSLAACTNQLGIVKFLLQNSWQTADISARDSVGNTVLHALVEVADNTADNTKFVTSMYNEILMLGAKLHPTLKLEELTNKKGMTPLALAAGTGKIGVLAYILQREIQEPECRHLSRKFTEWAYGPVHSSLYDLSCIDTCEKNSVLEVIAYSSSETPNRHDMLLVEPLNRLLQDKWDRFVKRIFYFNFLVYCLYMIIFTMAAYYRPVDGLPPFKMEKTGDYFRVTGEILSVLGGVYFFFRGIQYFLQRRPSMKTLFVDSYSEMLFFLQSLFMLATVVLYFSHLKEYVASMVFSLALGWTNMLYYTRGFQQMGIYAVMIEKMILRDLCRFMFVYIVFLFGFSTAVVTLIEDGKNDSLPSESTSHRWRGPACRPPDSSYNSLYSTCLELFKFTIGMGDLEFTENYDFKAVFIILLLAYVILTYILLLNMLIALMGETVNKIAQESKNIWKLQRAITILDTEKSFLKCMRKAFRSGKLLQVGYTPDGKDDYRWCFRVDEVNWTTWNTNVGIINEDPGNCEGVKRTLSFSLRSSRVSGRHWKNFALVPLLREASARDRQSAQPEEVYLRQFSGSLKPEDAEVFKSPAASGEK
Chain of Peptidyl-prolyl cis-trans isomerase NIMA-interacting 1 (Homo sapiens) (Q13526 whole entry, looked up): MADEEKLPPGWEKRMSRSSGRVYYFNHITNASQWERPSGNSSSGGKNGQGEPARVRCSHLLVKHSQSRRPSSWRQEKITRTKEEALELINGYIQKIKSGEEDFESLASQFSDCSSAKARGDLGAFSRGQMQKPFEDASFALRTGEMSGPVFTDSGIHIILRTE
Chain of ATP-dependent 6-phosphofructokinase (Trypanosoma brucei brucei) (O15648 whole entry, looked up): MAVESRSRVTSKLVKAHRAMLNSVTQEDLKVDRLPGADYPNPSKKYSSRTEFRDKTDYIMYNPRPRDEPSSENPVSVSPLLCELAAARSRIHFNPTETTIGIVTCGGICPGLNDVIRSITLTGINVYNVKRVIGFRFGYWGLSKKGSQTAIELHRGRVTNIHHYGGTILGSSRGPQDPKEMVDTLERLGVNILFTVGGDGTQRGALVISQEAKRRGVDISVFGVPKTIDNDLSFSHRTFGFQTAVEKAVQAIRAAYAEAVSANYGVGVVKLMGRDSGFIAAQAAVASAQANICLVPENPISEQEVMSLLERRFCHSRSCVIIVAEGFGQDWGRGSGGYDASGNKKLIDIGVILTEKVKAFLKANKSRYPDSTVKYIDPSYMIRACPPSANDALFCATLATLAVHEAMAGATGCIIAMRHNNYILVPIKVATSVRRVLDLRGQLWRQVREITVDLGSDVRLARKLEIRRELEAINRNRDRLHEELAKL
Chain of Chromobox protein homolog 1 (Homo sapiens) (P83916 whole entry, looked up): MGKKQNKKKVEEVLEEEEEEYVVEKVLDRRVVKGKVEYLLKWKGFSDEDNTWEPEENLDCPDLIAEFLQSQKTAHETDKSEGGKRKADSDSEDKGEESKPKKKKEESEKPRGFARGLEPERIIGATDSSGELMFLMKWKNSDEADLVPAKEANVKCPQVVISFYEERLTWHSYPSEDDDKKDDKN

Turning to `COC(=O)[C@H]1[C@H]2C[C@H]3c4[nH]c5ccccc5c4CCN3C[C@H]2CC[C@@H]1O`, the Potency entry in assay [1], in [4], in [5], in assay [10] and in assay [12] was “inactive” in each case. Moreover, the molecule was classed as inactive in [2], in assay [3], in assay [6], in [7], in [8] and in [9]. The call in [11], in [14], in [15], in assay [16], in [17] and in [18] was inactive. In addition, in [13], the activation is 1.44% (inactive). Moreover, the viability change in [14] is -3.55%.

`COc1cc2c(cc1O)CC[C@@H]1[C@@H]2CC[C@]2(C)[C@@H](O)CC[C@@H]12`: the outcome in [2], in assay [3], in [19], in assay [6], in [9] and in assay [11] was inactive. The molecule was called inactive in [15] and in assay [18]. Further, the Potency entry in assay [4] and in assay [10] was “inactive” in each case.

Consider `COc1cc(-c2ccc(=O)[nH]n2)ccc1OC(F)F`, for which the Potency result in assay [1] and in assay [4] was “inactive” throughout. In addition, the result in assay [7], in [8], in assay [20], in assay [16] and in [17] was inactive. Further, the activation in assay [13] is -0.438% (inactive).

As for `CCCCCCc1ccc(O)cc1O`, the result in assay [20] was inactive.

These data come from PubChem BioAssay (NCATS).
